Inconclusive results are not listed. The source made the active and inactive calls. Calls come from the whole dose curve; as a rule, active = well fitted inhibition curve with a large enough effect; inconclusive = small, poorly fitted or top-dose-only effect; inactive = flat fitted curve, though single readings scatter.
Experiments:
Assay in all cases: qHTS profiling for inhibitors of Plasmodium falciparum proliferation (AID 504749); note: nearly all actives have a fitted effect of over 60% in size
Settings in all cases: P. falciparum in erythrocytes, SYBR Green DNA, 72 h; series mostly up to 28.7 µM
3D7 = system: 3D7
How it was run: (§1)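 Fluorescence of SYBR Green-bound parasite DNA, read at 485/535 nm, served as the growth measure. Infected erythrocytes were cultured with compound 72 h; artemisinin (0.29 uM) and DMSO wells defined the normalization range.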

CP185 = system: CP185
How it was run: as §1

CP192 = system: CP192
How it was run: as §1

CP194 = system: CP194
How it was run: as §1

CP201 = system: CP201
How it was run: as §1

CP203 = system: CP203
How it was run: as §1

CP238 = system: CP238
How it was run: as §1

CP247 = system: CP247
How it was run: as §1

CP262 = system: CP262
How it was run: as §1

CP265 = system: CP265
How it was run: as §1

CP268 = system: CP268
How it was run: as §1

CP269 = system: CP269
How it was run: as §1

CP286 = system: CP286
How it was run: as §1

CP291 = system: CP291
How it was run: as §1

CP305 = system: CP305
How it was run: as §1

CP325 = system: CP325
How it was run: as §1

CP329 = system: CP329
How it was run: as §1

DIV30 = system: DIV30
How it was run: as §1

FAB9 = system: FAB9
How it was run: as §1

PC49 = system: PC49
How it was run: as §1

Measured: Potency

CN1[C@H]2CC(OC(=O)[C@H](CO)c3ccccc3)C[C@H]1[C@H]1O[C@H]12 (stereo not given in full)
inactive: all assays above
